Our source for the growth inhibition values is PubChem BioAssay (NCI).

About 79,000 compounds went through this panel and 15% of them were active in at least one assay; those are over-represented in the sample as a whole. Values without a mark were called inactive. Calls of active or inactive are those of the source. Cut-off read from the data, not from the text of the source: active = growth inhibition above about 70%; inactive = the rest.

Assay [1] can be described thus: NCI Yeast Anticancer Drug Screen. Data for the rad50 strain (AID 155).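 Note: 0% = growth of vehicle-only cultures of the same strain.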 The note with it: S. cerevisiae rad50 strain growth inhibition, active compounds read high. Summed up: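 Relative growth inhibition (compound vs vehicle) was measured in yeast with a defined repair-gene alteration.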
The nature of assay [2]: NCI Yeast Anticancer Drug Screen. Data for the mec2-1 strain (AID 157). The settings on record: S. cerevisiae mec2-1 strain, active compounds read high. Summed up: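 Mutant yeast (mec2-1) grown with compound; growth inhibition relative to vehicle control reported.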
A short description of assay [3]: NCI Yeast Anticancer Drug Screen. Data for the sgs1 mgt1 strain (AID 161).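 Note: 0% = growth of cultures given vehicle only.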 The settings on record: S. cerevisiae sgs1 mgt1 strain, active compounds read high. Summed up:
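Percent growth inhibition was derived by comparing compound-exposed mutant yeast with vehicle-exposed cultures. The strain carries alterations in DNA damage repair.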

Assay [4] can be described thus: NCI Yeast Anticancer Drug Screen. Data for the cln2 rad14 strain (AID 165).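 Note: 0% = growth equal to vehicle treated cultures.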 The note with it: S. cerevisiae cln2 rad14 strain, active compounds read high. An outline of the steps:
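Readout is yeast growth inhibition versus vehicle-treated controls, using a strain with cln2 and rad14 alterations exposed to compound.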

The nature of assay [5]: NCI Yeast Anticancer Drug Screen. Data for the bub3 strain (AID 167). The settings on record: S. cerevisiae bub3 mutant strain, active compounds read high. An outline of the steps:
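Screening used yeast with an engineered genetic alteration affecting cell cycle control. Compound-exposed cultures were compared with vehicle cultures, and reduced growth was taken as inhibition.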

Assay [6] can be described thus: NCI Yeast Anticancer Drug Screen. Data for the mlh1 rad18 strain (AID 175). The note with it: S. cerevisiae mlh1 rad18 strain growth inhibition, active compounds read high. Summed up:
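Genetically defined yeast (DNA repair-deficient) exposed to compounds; growth inhibition determined relative to vehicle.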

Where [7] appears, read: at 5.0 µM (retest, dose inferred, filed as 0.5).
Setting [8] is: at 50.0 µM (retest, dose inferred, filed as 5.0).

For the compound `Cc1ccc(Oc2ccc(C(=O)C(CN(C)C)CN(C)C)cc2)cc1`, the growth inhibition was 93% (active) in assay [1] (setting [7]); 98% (active) in assay [1] (setting [8]); 92.1% (active) in assay [1] (at 50.0 µM); 93% (active) in assay [2] (setting [7]); 96% (active) in assay [2] (setting [8]); 98% (active) in assay [2] (at 50.0 µM). For the same compound, the growth inhibition was 95% (active) in assay [3] (setting [7]); 98% (active) in assay [3] (setting [8]); 51.4% in assay [3] (at 50.0 µM); 75% (active) in assay [4] (setting [7]); 95% (active) in assay [4] (setting [8]); 95.6% (active) in assay [4] (at 50.0 µM). In addition, the growth inhibition is 91% (active) in assay [5] (setting [7]); 96% (active) in assay [5] (setting [8]); 96.2% (active) in assay [5] (at 50.0 µM); 96% (active) in assay [6] (setting [7]); 96% (active) in assay [6] (setting [8]); 97.1% (active) in assay [6] (at 50.0 µM).
Consider `CCc1cc2c(c3c1C(=O)CC3)C(C)(C)CCC2`, for which the growth inhibition in assay [1] (setting [7]) was 1%; in assay [1] (setting [8]) it was 96% (active); in assay [1] (at 50.0 µM), 11%; in assay [2] (setting [7]), 2%; in assay [2] (setting [8]), 96% (active); in assay [2] (at 50.0 µM), 34.6%. In addition, the growth inhibition was 1% in assay [3] (setting [7]); 97% (active) in assay [3] (setting [8]); 6.4% in assay [3] (at 50.0 µM); 2% in assay [4] (setting [7]); 97% (active) in assay [4] (setting [8]); 13.8% in assay [4] (at 50.0 µM). For the same compound, the growth inhibition was 12% in assay [5] (setting [7]); 97% (active) in assay [5] (setting [8]); 48.5% in assay [5] (at 50.0 µM); -6% in assay [6] (setting [7]); 97% (active) in assay [6] (setting [8]); 5% in assay [6] (at 50.0 µM).
Take `Cn1c(C2CCC(=O)N2Cc2ccccc2)n[nH]c1=S` (configuration not stated): the growth inhibition is 1% in assay [1] (setting [7]); 0% in assay [1] (setting [8]); 55.5% in assay [1] (at 50.0 µM); -1% in assay [2] (setting [7]); -3% in assay [2] (setting [8]); 22.4% in assay [2] (at 50.0 µM). In addition, the growth inhibition was 4% in assay [3] (setting [7]); -2% in assay [3] (setting [8]); 74.4% (active) in assay [3] (at 50.0 µM); 2% in assay [4] (setting [7]); 3% in assay [4] (setting [8]); -1.85% in assay [4] (at 50.0 µM). In addition, the growth inhibition in assay [5] (setting [7]) was 3%; in assay [5] (setting [8]), -2%; in assay [5] (at 50.0 µM) it was 62.5%; in assay [6] (setting [7]), 1%; in assay [6] (setting [8]), -4%; in assay [6] (at 50.0 µM), 89.5% (active).
On to `CCC(C)Sc1nc2c([nH]1)c(=S)n(C)c(=O)n2C` (configuration not stated), for which the growth inhibition in assay [1] (setting [7]) was 9%; in assay [1] (setting [8]), 39%; in assay [1] (at 50.0 µM), 87.7% (active); in assay [2] (setting [7]) it was 20%; in assay [2] (setting [8]), 52%; in assay [2] (at 50.0 µM), 96% (active). Also, the growth inhibition in assay [3] (setting [7]) is 5%; in assay [3] (setting [8]), -19%; in assay [3] (at 50.0 µM), 96.7% (active); in assay [4] (setting [7]), -3%; in assay [4] (setting [8]), 17%; in assay [4] (at 50.0 µM) it was 23.9%. Also, the growth inhibition in assay [5] (setting [7]) was 16%; in assay [5] (setting [8]), 49%; in assay [5] (at 50.0 µM), 95.7% (active); in assay [6] (setting [7]), 1%; in assay [6] (setting [8]) it was 24%; in assay [6] (at 50.0 µM), 95.2% (active).
Take `O=c1[nH]cc(F)c(=O)n1C1CCCCO1` (configuration not stated): the growth inhibition in assay [1] (setting [7]) was 30%; in assay [1] (setting [8]), 41%; in assay [1] (at 50.0 µM), 46%; in assay [2] (setting [7]), 16%; in assay [2] (setting [8]), 34%; in assay [2] (at 50.0 µM), 49.5%. The growth inhibition in assay [3] (setting [7]) was 46%; in assay [3] (setting [8]) it was 72% (active); in assay [3] (at 50.0 µM) it was 71% (active); in assay [4] (setting [7]), 46%; in assay [4] (setting [8]) it was 49%; in assay [4] (at 50.0 µM) it was 12.2%. The growth inhibition in assay [5] (setting [7]) is 42%; in assay [5] (setting [8]), 59%; in assay [5] (at 50.0 µM), 34.5%; in assay [6] (setting [7]), 23%; in assay [6] (setting [8]) it was 35%; in assay [6] (at 50.0 µM) it was 6.85%.
Take `O=C([O][Sb]([O]C(=O)C(Cl)(Cl)Cl)([c]1ccccc1)([c]1ccccc1)[c]1ccccc1)C(Cl)(Cl)Cl`: the growth inhibition in assay [1] (setting [7]) was 12%; in assay [1] (setting [8]), 76% (active); in assay [1] (at 50.0 µM), 41%; in assay [2] (setting [7]), 7%; in assay [2] (setting [8]) it was 56%; in assay [2] (at 50.0 µM) it was 29.2%. Moreover, the growth inhibition in assay [3] (setting [7]) was 10%; in assay [3] (setting [8]), 77% (active); in assay [3] (at 50.0 µM), 67.1%; in assay [4] (setting [7]), -5%; in assay [4] (setting [8]) it was 55%; in assay [4] (at 50.0 µM), 11.9%. The growth inhibition is 6% in assay [5] (setting [7]); 76% (active) in assay [5] (setting [8]); -69.9% in assay [5] (at 50.0 µM); 3% in assay [6] (setting [7]); 79% (active) in assay [6] (setting [8]); 66.7% in assay [6] (at 50.0 µM).
Turning to `Oc1[nH]c2ccccc2c1N=NC(=S)NCc1ccccn1`, the growth inhibition in assay [1] (setting [7]) is 9%; in assay [1] (setting [8]), 99% (active); in assay [1] (at 50.0 µM) it was 77.4% (active); in assay [2] (setting [7]), 2%; in assay [2] (setting [8]), 99% (active); in assay [2] (at 50.0 µM), 86.3% (active). Moreover, the growth inhibition in assay [3] (setting [7]) is 22%; in assay [3] (setting [8]), 98% (active); in assay [3] (at 50.0 µM) it was 90.9% (active); in assay [4] (setting [7]), 31%; in assay [4] (setting [8]), 99% (active); in assay [4] (at 50.0 µM), 90.5% (active). The growth inhibition in assay [5] (setting [7]) is 3%; in assay [5] (setting [8]), 99% (active); in assay [5] (at 50.0 µM), 90.8% (active); in assay [6] (setting [7]) it was 26%; in assay [6] (setting [8]) it was 99% (active); in assay [6] (at 50.0 µM), 91.8% (active).
Consider `CC(=O)SC1C(=O)N(C)C(SC(C)=O)C(=O)N1C` (configuration not stated), for which the growth inhibition in assay [1] (setting [7]) is -5%; in assay [1] (setting [8]), -21%; in assay [1] (at 50.0 µM), 95.8% (active); in assay [2] (setting [7]), -5%; in assay [2] (setting [8]), 11%; in assay [2] (at 50.0 µM), 97% (active). Besides, the growth inhibition in assay [3] (setting [7]) was 0%; in assay [3] (setting [8]), 55%; in assay [3] (at 50.0 µM), 96.6% (active); in assay [4] (setting [7]) it was -1%; in assay [4] (setting [8]), 0%; in assay [4] (at 50.0 µM), 95% (active). Besides, the growth inhibition is 0% in assay [5] (setting [7]); -3% in assay [5] (setting [8]); 95.6% (active) in assay [5] (at 50.0 µM); -2% in assay [6] (setting [7]); 70% (active) in assay [6] (setting [8]); 96.5% (active) in assay [6] (at 50.0 µM).
Regarding `FC(F)(F)c1ccccc1NC(=S)SCc1ccco1`, the growth inhibition is 1% in assay [1] (setting [7]); 52% in assay [1] (setting [8]); 93.7% (active) in assay [1] (at 50.0 µM); 1% in assay [2] (setting [7]); 32% in assay [2] (setting [8]); 76.3% (active) in assay [2] (at 50.0 µM). Also, the growth inhibition was 1% in assay [3] (setting [7]); 45% in assay [3] (setting [8]); 87.7% (active) in assay [3] (at 50.0 µM); -4% in assay [4] (setting [7]); 17% in assay [4] (setting [8]); 52.1% in assay [4] (at 50.0 µM). Besides, the growth inhibition in assay [5] (setting [7]) was 8%; in assay [5] (setting [8]), 33%; in assay [5] (at 50.0 µM), 81.3% (active); in assay [6] (setting [7]), -2%; in assay [6] (setting [8]) it was 57%; in assay [6] (at 50.0 µM) it was 88.3% (active).
